CRE Fsk mod: Cell signaling CRE-BLA (Fsk stim) | AID 662, 2007 | Potency, µM (series often up to 38.2 µM), for inactives: at the top dose activity change, negative = inhibition, actives largely listed as activators | CHO CRE-bla reporter (cAMP response element driving beta-lactamase), forskolin EC10, beta-lactamase ratio | 71,000 compounds, 2.5% hits; active = well fitted activation curve with a large enough effect in the signal ratio, with a control signal flat, not every such curve was filed as active; inconclusive = small, poorly fitted or top-dose-only effect, or effect the other way, or a change in a side signal; the % refers to the signal ratio; also: potency is read from the fitted curve at half-maximal effect; % of control where 0% means no effect
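Titrated compounds plus EC10 NKH 477 on CHO CRE-bla cells, 3 h, 37 °C. CCF4, 2 h RT. Ratio 460/530 nm → AC50.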
AID923: qHTS Assay for Allosteric/Competitive Inhibitors of Caspase-1: Spectroscopic Profiling in AFC Spectral Region; compound fluorescence, AFC spectral region (405/520 nm); Potency, µM (highest dose often 57.5 µM), inactives show top-dose fluorescence increase, usual class: activators; 75,000 compounds, 1.1% hits; also: potency is read from the fitted curve at half-maximal effect; 0% is about no effect
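Baseline compound fluorescence (AFC region, 405 nm ex/520 nm em) taken from the intercept of kinetic reads with 50 nM caspase-1 and 5 uM Ac-WEHD-AFC; normalized to an on-plate AFC standard curve; compounds titrated up to 57 uM.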
4-MU autofl: qHTS Assay for Spectroscopic Profiling in 4-MU Spectral Region; max dye-equivalent concentration, M; compound autofluorescence, 340/450 nm, 4-MU equivalents; active compounds read high; AID 589, 2007; 59,000 compounds, 11% hits; in the data active = max dye-equivalent concentration above about 10 nM; inconclusive = mostly about 1.1 nM to 9.6 nM
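Intrinsic fluorescence at 340/450 nm (ex/em) was read after 15 min at room temperature in pH 8.0, 100 mM Tris. Each compound concentration expressed as 4-MU-equivalent concentration from a six-point 4-MU standard series on each plate.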
A350 autofl: qHTS Assay for Spectroscopic Profiling in A350 Spectral Region. Compound autofluorescence, 340/450 nm, Alexa 350 dye-equivalents; active compounds read high. max dye-equivalent concentration, M. 59,000 compounds, 11% hits. AID 590, 2007; in the data active = max dye-equivalent concentration above about 10 nM; inconclusive = mostly about 1.1 nM to 9.6 nM
HSD17B inh: qHTS Assay for Inhibitors of HSD17B4, hydroxysteroid (17-beta) dehydrogenase 4. 3-hydroxyacyl-CoA dehydrogenase type-2 (Homo sapiens), Q99714. recombinant HSD17B10, NADH fluorescence kinetic. Potency, µM (doses to about 57.1 µM), for inactives: at the top dose activity change, negative = inhibition, actives largely listed as inhibitors. 75,000 compounds, 7.6% hits;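 also: the protocol describes HADH2 (HSD17B10) and not the HSD17B4 of the title; potency is read from the fitted curve at half-maximal effect; % is scaled to controls: 0 for no effect and ±100 for the full control effect; nearly all actives have a fitted effect of over 70% in size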
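Enzyme plus compound, 15 min room temperature; substrate mix added (NAD+ 1 mM, beta-hydroxybutyryl-CoA 90 uM final); plates read kinetically for NADH fluorescence. HADH2 was His-tagged, E. coli-derived, 20 nM.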
HADH2 inhib: qHTS Assay for Inhibitors of HADH2 (Hydroxyacyl-Coenzyme A Dehydrogenase, Type II). Potency, µM (titrated, usually from 57.1 µM), inactives show at the highest dose activity change, negative = inhibition, most hits filed as inhibitors. recombinant HADH2, NADH fluorescence, beta-hydroxybutyryl-CoA. 3-hydroxyacyl-CoA dehydrogenase type-2 (Homo sapiens), Q99714. 73,000 compounds, 3.4% hits; also: potency is read from the fitted curve at half-maximal effect; % is scaled to controls: 0 for no effect and ±100 for the full control effect; nearly all actives have a fitted effect of over 60% in size
Target sequence (Q99714 whole entry, looked up, one chain of several): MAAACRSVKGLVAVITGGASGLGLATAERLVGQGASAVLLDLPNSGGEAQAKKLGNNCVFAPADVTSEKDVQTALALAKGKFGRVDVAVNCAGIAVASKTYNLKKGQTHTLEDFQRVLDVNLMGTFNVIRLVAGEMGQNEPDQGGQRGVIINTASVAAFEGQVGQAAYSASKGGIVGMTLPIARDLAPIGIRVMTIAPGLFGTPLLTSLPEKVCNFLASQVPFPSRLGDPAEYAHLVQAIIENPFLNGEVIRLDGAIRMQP
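NADH fluorescence (ex 360/em 450 nm) read every 30 s for 4 min; activity taken as last-minus-first time point difference. Enzyme 20 nM, NAD+ 1 mM, beta-hydroxybutyryl-CoA 90 uM, pH 9.0 Tris buffer.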
An asterisk follows results filed as active; [ ] = remark or other dose. A selection: hits, their analogues and other compounds. The true share with any hit is near 14%. Unless noted, calls follow the shape of the dose curve; as a rule, active = well fitted curve in the direction sought with a large enough effect; inconclusive = small, poorly fitted or top-dose-only effect, or another doubt; inactive = no such curve, though single readings can be large; an effect the other way counts as inactive or inconclusive.

What do the screens show for `COc1ccccc1CN1CC[C@@]2(CCCN(S(C)(=O)=O)C2)C1`?
CRE Fsk mod: 1%; AID923: 1%; 4-MU autofl: inactive; A350 autofl: inactive; HSD17B inh: 5%; HADH2 inhib: -3%

How did CN(C)c1ccc2nc3c(C(=O)O)cc(=O)c(O)c-3oc2c1 do in these assays?
CRE Fsk mod: -5%[7.6 µM]; AID923: -1%[11.5 µM]; 4-MU autofl: inactive; A350 autofl: inactive; HSD17B inh: inconclusive; HADH2 inhib: 4µM*

What do the screens show for `CC12C=C(/C=C/C=C/c3ccco3)C(C)(C1)C(/C=C/c1ccco1)CC2=O` (configuration not stated)?
AID923: -3%[11.5 µM]; HSD17B inh: inconclusive; HADH2 inhib: inconclusive

What do the screens show for `Cc1cccc(N2CCN(c3nc4ccccc4n4cnnc34)CC2)c1C`?
CRE Fsk mod: 8%; AID923: 1%; HSD17B inh: inconclusive; HADH2 inhib: -1%

How did N#Cc1nc(Cc2ccccc2)oc1NCCN1CCOCC1 do in these assays?
CRE Fsk mod: 19%; AID923: 2%; 4-MU autofl: inactive; A350 autofl: inactive; HSD17B inh: 4%; HADH2 inhib: 0%

What do the screens show for `COc1ccc2c(c1)c(CC(=O)O)c(C)n2Cc1ccc(Cl)cc1`?
CRE Fsk mod: -8%; AID923: -3%; 4-MU autofl: inactive; A350 autofl: inactive; HSD17B inh: -18%; HADH2 inhib: 13%

How did O=C(O)C1CCCN1S(=O)(=O)c1ccc2[nH]c(=O)c(=O)[nH]c2c1 (configuration not stated) do in these assays?
CRE Fsk mod: -8%; AID923: -1%; 4-MU autofl: inactive; A350 autofl: inactive; HSD17B inh: 32µM*; HADH2 inhib: inconclusive

What do the screens show for `CC(C)(C)c1cc(-c2ccco2)c(C#N)c(SCC#N)n1`?
4-MU autofl: 1.8e-08M*; A350 autofl: 2.2e-08M*

Results for COc1ccccc1OCCCn1c(C)c(C#N)c2ccccc21 ?
CRE Fsk mod: 14%; AID923: 2%; 4-MU autofl: inactive; A350 autofl: inactive; HSD17B inh: -7%; HADH2 inhib: -6%

Results for CCSc1nc(-c2ccc(OC)cc2)n(-c2nc3ccccc3s2)n1 ?
CRE Fsk mod: 1%; AID923: 0%; 4-MU autofl: inactive; A350 autofl: inactive; HSD17B inh: 32µM*; HADH2 inhib: inconclusive

Results for COc1cccc(-c2nnc3sc(C4CCCCC4)nn23)c1 ?
4-MU autofl: inactive; A350 autofl: inactive

Results for COc1ccc(-c2cc(C(=O)NCc3ccccc3)no2)cc1OC ?
CRE Fsk mod: -5%; AID923: -1%; 4-MU autofl: inactive; A350 autofl: inactive; HSD17B inh: 25µM*; HADH2 inhib: inactive

How did CCN1CCC[C@@H]1CNC(=O)c1c(O)c(Cl)cc(Cl)c1OC do in these assays?
CRE Fsk mod: -3%; AID923: -2%; 4-MU autofl: inactive; A350 autofl: inactive; HSD17B inh: -3%; HADH2 inhib: -13%

What do the screens show for `Cc1cc(C(=O)Nc2sc3c(c2C#N)CCCCC3)cs1`?
CRE Fsk mod: 22%; AID923: -1%; 4-MU autofl: 4.9e-08M*; A350 autofl: 6.3e-08M*; HSD17B inh: inconclusive; HADH2 inhib: 16µM*

Results for COc1cc2[nH]c(=O)n(CCC(=O)NCc3cccnc3)c(=O)c2cc1OC ?
CRE Fsk mod: -6%; AID923: -1%; 4-MU autofl: inactive; A350 autofl: inconclusive; HSD17B inh: 25µM*; HADH2 inhib: -20%

Results for N=C1N=C(N)c2cc3ccccc3cc21 ?
CRE Fsk mod: 24%; AID923: 18%; HSD17B inh: 32µM*; HADH2 inhib: inconclusive

What do the screens show for `Cc1cc(-c2cccnc2)c(C#N)c(SCC#N)n1`?
CRE Fsk mod: 13µM*; AID923: 1%; 4-MU autofl: inactive; A350 autofl: inactive; HSD17B inh: -8%; HADH2 inhib: -22%

How did CC(=O)O[C@H]1CC[C@]2(C)C(=CC[C@H]3[C@H]4C[C@H]5O[C@]6(CC[C@H](C)CN6)[C@H](C)[C@@H]5[C@]4(C)CC[C@@H]32)C1 do in these assays?
CRE Fsk mod: 8%[7.6 µM]; AID923: -1%[11.5 µM]; 4-MU autofl: inactive; A350 autofl: inactive; HSD17B inh: 4%[11.4 µM]; HADH2 inhib: 10%[11.4 µM]

How did Cc1sc2nc(CSc3nc4ccccc4c(=O)n3CCCN3CCOCC3)[nH]c(=O)c2c1C do in these assays?
CRE Fsk mod: 2.5µM*; AID923: 7%; 4-MU autofl: inactive; A350 autofl: inactive; HSD17B inh: -22%; HADH2 inhib: inconclusive

How did Cc1cc(C)cc(/C=C/C2OCC(O)C2Oc2ccc(C3CCCC3)cc2)c1 (configuration not stated) do in these assays?
AID923: 1%[11.5 µM]; HSD17B inh: 1%[11.4 µM]; HADH2 inhib: 9%[11.4 µM]

What do the screens show for `Cc1ccc2c(c1)c(C)c(C)n2CC(O)Cn1nc(C)cc1C` (configuration not stated)?
CRE Fsk mod: -2%; AID923: 1%; 4-MU autofl: inactive; A350 autofl: inactive; HSD17B inh: 32µM*; HADH2 inhib: -24%

What do the screens show for `COc1ccc(Br)cc1C1CC(=O)N2CN(Cc3ccccc3)CSC2=C1C#N` (configuration not stated)?
CRE Fsk mod: inconclusive; AID923: -2%; HSD17B inh: inconclusive; HADH2 inhib: 2µM*

Results for CCC1=C(OC(=O)N(CC)CC)N2C(=O)OC(=NCCOC)[C@]2(C)[C@H]2C1=CC[C@H]1C(=O)N(C)C(=O)[C@H]12 ?
AID923: 2%; HSD17B inh: 7%

Results for Cc1ccc(NC(=O)CSc2nnc(-c3cnccn3)n2Cc2ccco2)cc1 ?
CRE Fsk mod: 6%; AID923: 2%; 4-MU autofl: 1.9e-08M*; A350 autofl: 1.8e-08M*; HSD17B inh: 11%; HADH2 inhib: 6%

Results for N#Cc1c(NC(=O)c2nc3ncccn3n2)sc2c1CCCCC2 ?
CRE Fsk mod: -4%; AID923: 0%; 4-MU autofl: 2.4e-08M*; A350 autofl: 1.8e-08M*; HSD17B inh: -27%; HADH2 inhib: inconclusive

Results for CC(=O)OCC1C2CC[C@H]3C(OCc4ccc(F)cc4C(F)(F)F)OC[C@]4(C)[C@H]3C2=C(CN4C(=O)OC(C)(C)C)[C@H](C)C1COC(C)=O (some centres not stated) ?
CRE Fsk mod: -1%; AID923: 0%; HSD17B inh: 12%; HADH2 inhib: 25%

What do the screens show for `Cc1ccc2[nH]c3nc(CCCn4ccnc4-c4ccccc4)nnc3c2c1`?
AID923: 0%[11.5 µM]; HSD17B inh: 1%[11.4 µM]; HADH2 inhib: -9%[11.4 µM]

Results for c1ccc(Nc2ncnc3ccc(-c4cccnc4)cc23)cc1 ?
CRE Fsk mod: inconclusive; AID923: 2%; 4-MU autofl: inactive; A350 autofl: inactive; HSD17B inh: -6%; HADH2 inhib: 0%

Compound activity deposited in PubChem BioAssay by National Center for Advancing Translational Sciences (NCATS).
